# Reference: ChEMBL document CHEMBL3988442, “University of Dundee, Small-Polar-MMV Screening Library” (2021)
# For some assays here: Potency and affinity values are given separately.
# Tests used:
# Set-up in all cases: scale not given: direction of the effect not stated beside the values
# [1] = target: Protein translocase subunit SecA (Escherichia coli (strain K12)) (UniProt P10408); test: Assay to Identify E. coli SecA ATPase Inhibitors; type: functional; details: 30 µM
# [2] = target: T1, Ubiquitin-activating enzyme e1, putative (Leishmania donovani (strain BPK282A1)) (UniProt E9BSI1); test: Leishmania donovani Ubiquitin Activating Enzyme (LdE1); type: functional; details: 30 µM
# T1 sequence (whole entry): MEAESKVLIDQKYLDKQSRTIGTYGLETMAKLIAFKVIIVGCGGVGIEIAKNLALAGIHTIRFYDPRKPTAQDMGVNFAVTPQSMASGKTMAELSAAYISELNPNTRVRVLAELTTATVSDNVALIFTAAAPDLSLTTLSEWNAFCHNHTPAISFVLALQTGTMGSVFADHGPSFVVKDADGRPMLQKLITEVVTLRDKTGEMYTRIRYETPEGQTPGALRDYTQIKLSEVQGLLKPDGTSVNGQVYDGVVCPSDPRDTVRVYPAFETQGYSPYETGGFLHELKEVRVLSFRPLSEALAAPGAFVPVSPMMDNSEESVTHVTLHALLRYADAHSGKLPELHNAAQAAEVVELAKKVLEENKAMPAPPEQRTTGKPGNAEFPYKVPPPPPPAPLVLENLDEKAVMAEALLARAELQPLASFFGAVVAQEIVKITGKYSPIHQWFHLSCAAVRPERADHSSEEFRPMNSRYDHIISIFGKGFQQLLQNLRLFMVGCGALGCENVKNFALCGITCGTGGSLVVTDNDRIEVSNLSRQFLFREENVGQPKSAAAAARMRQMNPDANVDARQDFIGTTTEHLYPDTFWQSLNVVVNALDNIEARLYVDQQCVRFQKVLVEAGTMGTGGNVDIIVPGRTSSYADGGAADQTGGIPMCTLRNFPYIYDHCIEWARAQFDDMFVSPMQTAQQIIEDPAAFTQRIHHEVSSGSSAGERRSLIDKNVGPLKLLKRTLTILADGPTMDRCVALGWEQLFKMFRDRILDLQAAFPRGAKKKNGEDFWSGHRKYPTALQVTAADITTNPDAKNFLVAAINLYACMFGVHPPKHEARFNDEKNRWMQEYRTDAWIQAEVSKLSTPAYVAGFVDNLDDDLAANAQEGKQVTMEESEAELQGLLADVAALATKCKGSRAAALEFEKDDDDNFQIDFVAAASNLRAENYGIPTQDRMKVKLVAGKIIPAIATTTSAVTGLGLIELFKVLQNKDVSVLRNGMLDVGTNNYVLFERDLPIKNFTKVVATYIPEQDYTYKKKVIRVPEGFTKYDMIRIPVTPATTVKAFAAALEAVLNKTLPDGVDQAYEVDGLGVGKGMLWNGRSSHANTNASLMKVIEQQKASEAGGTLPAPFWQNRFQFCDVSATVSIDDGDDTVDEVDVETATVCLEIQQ
# [3] = target: AMP-activated protein kinase, AMPK (Homo sapiens) (UniProt P54646+O43741+P54619+Q9UGJ0+Q9Y478+Q13131+Q9UGI9); test: AMP-dependent Kinase enzyme assay. An in vitro enzyme assay that detects ADP turnover that is directly proportional to AMPK activity. This uses naive AMPK that is activated during the assay with MK-8722; type: functional; details: 30 µM
# [4] = target: Sialic acid-binding Ig-like lectin 9 (Homo sapiens) (UniProt Q9Y336); test: Hs-Siglec9 ALPHAscreen SOP 20170721; details: 10 µM
# Sialic acid-binding Ig-like lectin 9 (Homo sapiens), sequence (Q9Y336 whole entry): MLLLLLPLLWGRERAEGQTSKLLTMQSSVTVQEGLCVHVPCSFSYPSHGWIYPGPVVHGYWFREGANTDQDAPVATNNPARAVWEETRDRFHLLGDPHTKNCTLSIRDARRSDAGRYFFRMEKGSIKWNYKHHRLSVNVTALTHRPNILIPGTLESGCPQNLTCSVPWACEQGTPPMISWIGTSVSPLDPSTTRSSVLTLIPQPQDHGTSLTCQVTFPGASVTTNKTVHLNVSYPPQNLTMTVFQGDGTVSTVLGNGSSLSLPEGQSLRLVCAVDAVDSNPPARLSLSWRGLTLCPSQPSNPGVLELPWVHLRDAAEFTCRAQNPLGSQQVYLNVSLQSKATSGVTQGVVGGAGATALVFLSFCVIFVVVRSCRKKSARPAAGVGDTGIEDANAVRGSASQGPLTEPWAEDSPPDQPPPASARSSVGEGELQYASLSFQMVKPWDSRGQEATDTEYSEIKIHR
# Trypanosoma cruzi = test: Trypanosoma cruzi phosphomannomutase and mannose-1-phosphate guanylyltransferase assay; type: functional; details: 10 µM
# [5] = target: T2, Arginase-2, mitochondrial (Homo sapiens) (UniProt P78540); test: in vitro enzyme assay to detect the production of urea directly proportional to the activity of Arginase II; type: functional; details: 33.3 µM; note: in the data most compounds retested in dose-response had high values
# T2 sequence (whole entry): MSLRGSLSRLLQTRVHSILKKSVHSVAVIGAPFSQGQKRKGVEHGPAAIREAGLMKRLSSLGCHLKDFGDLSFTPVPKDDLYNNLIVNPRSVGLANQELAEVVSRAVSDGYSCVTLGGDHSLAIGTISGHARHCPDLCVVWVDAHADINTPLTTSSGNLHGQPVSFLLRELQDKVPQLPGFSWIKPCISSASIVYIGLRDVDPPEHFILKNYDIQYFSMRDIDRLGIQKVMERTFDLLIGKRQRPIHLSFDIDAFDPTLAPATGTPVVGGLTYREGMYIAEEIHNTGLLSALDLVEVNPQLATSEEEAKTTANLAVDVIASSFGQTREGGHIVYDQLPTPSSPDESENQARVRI
# [6] = target: T3, Proteasome subunit beta (Trypanosoma cruzi) (UniProt O96673); test: Trypanosoma cruzi proteasome chymotrypsin-like activity (TcProtChymo) assay.; note: in the data most compounds retested in dose-response had high values; type: functional; details: 9.37 µM
# T3 sequence (whole entry): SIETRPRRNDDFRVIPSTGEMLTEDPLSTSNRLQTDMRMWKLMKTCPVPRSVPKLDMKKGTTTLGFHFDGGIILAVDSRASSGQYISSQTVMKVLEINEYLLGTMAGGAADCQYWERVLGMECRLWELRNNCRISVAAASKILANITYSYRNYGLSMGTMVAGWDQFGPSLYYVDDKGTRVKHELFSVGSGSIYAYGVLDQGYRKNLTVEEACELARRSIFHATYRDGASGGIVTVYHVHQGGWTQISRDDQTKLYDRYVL
# Homo sapiens = species on record: Homo sapiens; test: To identify inhibition of the IFN signalling (Jak-Stat) pathway via expression of an eGFP reporter gene under the control of an IFN-stimulated response element (ISRE) containing MxA promoter.; type: functional; details: 30 µM
# [7] = target: T4, Tyrosyl-tRNA synthetase, putative (Trypanosoma cruzi (strain CL Brener)) (UniProt Q4DSP6); test: Trypanosoma cruzi tyrosyl tRNA synthetase (TcYRS) _High Tyrosine SOP; type: functional; details: 30 µM; note: in the data most compounds retested in dose-response had high values
# T4 sequence (whole entry): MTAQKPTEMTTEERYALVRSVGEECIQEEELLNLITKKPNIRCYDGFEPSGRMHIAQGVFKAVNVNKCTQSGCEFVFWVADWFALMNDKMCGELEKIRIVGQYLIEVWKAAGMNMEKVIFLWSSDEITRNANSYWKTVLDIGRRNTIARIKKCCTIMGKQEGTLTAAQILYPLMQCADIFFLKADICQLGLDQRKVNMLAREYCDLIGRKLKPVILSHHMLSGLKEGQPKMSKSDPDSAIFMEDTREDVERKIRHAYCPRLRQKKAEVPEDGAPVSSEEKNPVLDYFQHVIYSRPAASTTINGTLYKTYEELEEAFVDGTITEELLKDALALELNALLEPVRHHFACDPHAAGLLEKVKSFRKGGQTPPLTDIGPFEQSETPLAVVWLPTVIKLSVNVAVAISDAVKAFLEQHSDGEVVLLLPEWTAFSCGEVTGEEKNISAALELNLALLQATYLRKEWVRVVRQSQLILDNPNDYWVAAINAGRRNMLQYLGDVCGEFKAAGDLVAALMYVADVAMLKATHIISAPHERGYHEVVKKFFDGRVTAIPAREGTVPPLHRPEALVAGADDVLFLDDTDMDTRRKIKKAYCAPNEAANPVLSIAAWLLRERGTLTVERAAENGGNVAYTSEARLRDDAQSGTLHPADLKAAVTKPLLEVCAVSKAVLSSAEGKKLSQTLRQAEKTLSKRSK
# [8] = target: T4, Tyrosyl-tRNA synthetase, putative (Trypanosoma cruzi (strain CL Brener)); test: Trypanosoma cruzi tyrosyl tRNA synthetase (TcYRS) SOP; type: functional; details: 30 µM
# [9] = target: Chromo domain-containing protein 1 (Saccharomyces cerevisiae (strain ATCC 204508 / S288c) (Baker's yeast)) (UniProt P32657); test: ScCHD-1 Enzyme Inhibition Assay; type: functional; details: 30 µM; note: in the data most compounds retested in dose-response had high values
# Chromo domain-containing protein 1 (Saccharomyces cerevisiae (strain ATCC 204508 / S288c) (Baker's yeast)), sequence (P32657 whole entry, the tested form may be a part): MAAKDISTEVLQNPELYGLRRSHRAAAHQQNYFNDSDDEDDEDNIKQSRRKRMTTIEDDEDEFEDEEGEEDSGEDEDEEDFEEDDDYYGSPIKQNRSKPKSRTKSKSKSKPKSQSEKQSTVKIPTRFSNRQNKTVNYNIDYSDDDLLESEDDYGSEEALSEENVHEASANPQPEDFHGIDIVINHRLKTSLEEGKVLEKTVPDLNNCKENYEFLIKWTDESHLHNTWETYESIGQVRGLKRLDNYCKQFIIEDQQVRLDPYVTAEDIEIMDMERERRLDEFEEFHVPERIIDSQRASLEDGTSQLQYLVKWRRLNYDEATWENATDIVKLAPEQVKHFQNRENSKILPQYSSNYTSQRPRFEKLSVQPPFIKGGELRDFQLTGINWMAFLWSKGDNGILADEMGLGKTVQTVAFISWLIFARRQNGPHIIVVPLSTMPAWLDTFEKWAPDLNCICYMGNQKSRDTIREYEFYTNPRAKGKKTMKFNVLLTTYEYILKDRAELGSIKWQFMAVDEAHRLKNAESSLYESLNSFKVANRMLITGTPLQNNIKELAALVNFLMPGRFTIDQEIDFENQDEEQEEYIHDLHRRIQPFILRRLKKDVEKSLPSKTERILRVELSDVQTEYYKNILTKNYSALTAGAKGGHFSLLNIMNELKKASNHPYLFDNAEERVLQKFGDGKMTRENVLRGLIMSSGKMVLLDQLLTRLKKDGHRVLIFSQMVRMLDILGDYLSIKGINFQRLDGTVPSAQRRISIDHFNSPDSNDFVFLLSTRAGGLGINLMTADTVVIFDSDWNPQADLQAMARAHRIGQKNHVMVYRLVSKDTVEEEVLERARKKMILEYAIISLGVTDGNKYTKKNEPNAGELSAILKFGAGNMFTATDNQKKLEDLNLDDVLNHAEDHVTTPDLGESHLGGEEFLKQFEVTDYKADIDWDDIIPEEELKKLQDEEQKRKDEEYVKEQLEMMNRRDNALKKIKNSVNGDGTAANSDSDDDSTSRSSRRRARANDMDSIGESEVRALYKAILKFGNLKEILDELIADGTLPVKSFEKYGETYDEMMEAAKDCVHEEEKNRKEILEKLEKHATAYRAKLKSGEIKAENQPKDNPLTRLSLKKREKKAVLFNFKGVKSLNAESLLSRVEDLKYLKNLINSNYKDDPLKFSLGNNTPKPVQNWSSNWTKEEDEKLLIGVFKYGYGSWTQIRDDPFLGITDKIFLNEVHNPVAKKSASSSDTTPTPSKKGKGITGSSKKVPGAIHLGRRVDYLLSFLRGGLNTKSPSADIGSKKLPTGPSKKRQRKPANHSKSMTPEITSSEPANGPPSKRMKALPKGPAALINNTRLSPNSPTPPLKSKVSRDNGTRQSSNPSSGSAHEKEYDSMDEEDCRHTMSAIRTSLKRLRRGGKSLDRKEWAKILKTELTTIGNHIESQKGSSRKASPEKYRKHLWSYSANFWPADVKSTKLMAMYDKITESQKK
# Protein translocase subunit SecA (Escherichia coli (strain K12)), sequence (P10408 whole entry): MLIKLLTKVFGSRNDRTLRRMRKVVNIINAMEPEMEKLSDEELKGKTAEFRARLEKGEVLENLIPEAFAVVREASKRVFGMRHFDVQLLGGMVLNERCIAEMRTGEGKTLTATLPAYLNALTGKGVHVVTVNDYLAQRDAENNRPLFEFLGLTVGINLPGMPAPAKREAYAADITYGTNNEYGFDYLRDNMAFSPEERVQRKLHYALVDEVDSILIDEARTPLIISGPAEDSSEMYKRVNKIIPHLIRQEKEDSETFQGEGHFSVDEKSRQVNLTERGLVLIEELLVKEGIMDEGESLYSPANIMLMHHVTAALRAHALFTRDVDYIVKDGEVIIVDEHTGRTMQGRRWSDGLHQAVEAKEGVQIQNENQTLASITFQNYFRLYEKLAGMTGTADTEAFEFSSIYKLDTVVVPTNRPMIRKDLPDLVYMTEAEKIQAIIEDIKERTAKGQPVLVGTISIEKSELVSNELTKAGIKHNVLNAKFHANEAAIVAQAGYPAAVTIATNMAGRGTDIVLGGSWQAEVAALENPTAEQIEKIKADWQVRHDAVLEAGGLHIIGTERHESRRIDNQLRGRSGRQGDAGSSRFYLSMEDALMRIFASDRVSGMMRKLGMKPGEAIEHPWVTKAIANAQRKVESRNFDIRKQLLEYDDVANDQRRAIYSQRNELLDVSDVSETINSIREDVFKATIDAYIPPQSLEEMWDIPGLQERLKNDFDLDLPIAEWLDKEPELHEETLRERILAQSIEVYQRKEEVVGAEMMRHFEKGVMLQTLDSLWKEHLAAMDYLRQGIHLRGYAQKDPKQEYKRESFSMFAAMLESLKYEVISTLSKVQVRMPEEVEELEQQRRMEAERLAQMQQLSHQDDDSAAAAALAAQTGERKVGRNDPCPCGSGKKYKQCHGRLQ
Compound,Percent Effect [1] [%],Percent Effect [2] [%],Percent Effect [3] [%],Percent Effect [4] [%],Percent Effect (Trypanosoma cruzi) [%],Percent Effect [5] [%],Percent Effect [6] [%],Percent Effect (Homo sapiens) [%],Percent Effect [7] [%],Percent Effect [8] [%],Percent Effect [9] [%]
CC(=O)N(Cc1ncc(C)o1)C1CCN(Cc2ccncc2Cl)C1 (stereo unspecified),-2.28,15.6,-3.8,-0.636,3.62,1.05,11.2,-2.79,11.4,30.6,-18.4
O=C(c1cccnc1)N1C[C@@H]2CC[C@H](C1)N(Cc1cccc(Cl)c1F)C2,-2.44,8.22,11.4,4.43,-0.588,5,10.8,8.1,9.68,22.5,-3.1
Cc1c(C(=O)NC(C)C(C)C)nnn1-c1cccc2c1CCN(C)C2 (stereo unspecified),-4.44,10.5,-6.99,3.62,1.85,-17.8,7.19,3.15,3.19,0,-11.2
NC(=O)NCCC(=O)NCc1cccnc1N1CCc2ccccc2C1,-1.28,18.9,-5.95,12.4,6.75,-3.23,4.89,1.04,7.53,23.5,-7.12
Fc1ccc(CN2CCC(c3nccnc3-n3ccnc3)CC2)cc1,-8.16,17.6,8.26,0.663,3.75,-3.02,12.5,17.9,3.23,3.9,-17.3
CC1=Nc2c(c(=O)[nH]n2C2CCOCC2)C(c2cccc(Br)c2)S1 (stereo unspecified),-5.02,12,-9.43,-0.93,1.97,82.6,14.1,30.4,9.52,20.5,-11.4
CCOc1ncccc1CNC(=O)N1CCCC1c1ccncc1 (stereo unspecified),-1.89,5.33,-2.16,2.11,-7.3,4.17,8.37,12.2,4.92,13.6,-7.62
CCc1nc(NCC(=O)N2CCOCC2)c2c(n1)c(C)nn2CC,-2.78,6.67,0.5,7.26,-6.09,-6.87,10.7,-5.15,2.12,5.13,-5.78
COCCCn1c(CN2CCCC(O)C2)cnc1S(=O)(=O)C1CCCC1 (stereo unspecified),-5.06,10.4,-2.5,10.5,4.62,-85.5,3.99,-9.18,3.23,11.1,-11
CNc1cccc(C2CCCN(C(=O)c3ccncc3)C2)n1 (stereo unspecified),-4.49,6.76,12.2,0.305,4.74,-0.232,8.27,-2.26,6.45,11.7,-14.3
COc1ccccc1CC(=O)NS(=O)(=O)c1cncc(Br)c1,-4.15,2.6,4.69,-5.24,-1.87,2.13,1.35,21.7,-4.85,-4.88,-7.14
COc1cccc(S(=O)(=O)CCN2CCC3(CC2)OCCO3)c1,-7.81,2.67,-4.97,6.11,3.99,5.21,6.45,6.75,3.83,6.17,-5.65
CN(Cc1nnc(-c2ccco2)o1)CC1CCCN1c1cccnn1 (stereo unspecified),-4.76,10.4,-4.64,-13.5,-0.881,2.32,21.9,15.6,4.76,9.41,-19.2
COc1ccccc1CNC(=O)C1=NN(c2ccc(C)cc2)C(=O)CN1,-2.03,13.5,-0.556,34.6,-3.62,-0.248,15.2,98.2,-6.45,-3.7,-2.26
CC(C)c1nc(CN(C)CC2CCN(CCO)CC2)no1,-2.78,0,-3.56,0.371,-1.35,2.86,1.9,1.02,2.65,9.76,-3.71
CN(C)c1ncnc2c1CCN(CC1CCCC1)CC2,-3.48,5.41,5.95,-2.79,-3.81,-4.14,15.1,-8.91,4.32,15.4,1.8
